# Where “and” joins values, the source holds several entries; their conditions need not be identical. Identical values can stand only once. A structure can be active in one record and inactive in another. Calls of active or inactive are those of the source. How the source made its calls: active means hit-call score of the fitted dose curve at least 0.9, where 1 is the maximum; inactive means score below 0.9.
# Test: BSK_LPS_PGE2: BioMAP Diversity Plus: LPS Assay for Prostaglandin E2 (PGE2) Biomarker Activity (AID 2283082)
# Details: primary human HUVEC with PBMC; actives raise or lower the signal
# Procedure: BSK_LPS is a cell-based, multiplexed-readout assay that uses umbilical vein endothelium and peripheral blood mononuclear cells, a human vascular primary cell co-culture, with measurements taken at 24 hours after chemical dosing in a 96-well plate.BSK_LPS_PGE2 is an assay component measured in the BSK_LPS assay. It measures PGE2 antibody related to regulation of gene expression using ELISA technology.Data from the assay component BSK_LPS_PGE2 was analyzed into 1 assay endpoint. This assay endpoint, BSK_LPS_PGE2, was analyzed with bidirectional fitting relative to DMSO as the negative control and baseline of activity. Using a type of binding reporter, gain or loss-of-signal activity can be used to understand changes in the signaling as they relate to the gene PTGER2. Furthermore, this assay endpoint can be referred to as a primary readout, because this assay has produced multiple assay endpoints where this one serves a signaling function. To generalize the intended target to other relatable targets, this assay endpoint is annotated to the gpcr intended target family, where the subfamily is rhodopsin-like receptor.
# The levels of cell surface (or secreted, indicated by the prefix "s") biomarker endpoints were measured by ELISA. Overt cytotoxicity to cells in confluent adherent cultures (all systems other than the BT system) was assessed by measuring total protein levels using sulforhodamine B (SRB) staining in parallel cultures at the time of biomarker measurements, indicated as SRB endpoints. For proliferation assays for adherent cell types, individual cell types are cultured at sub-confluence and relative cell numbers quantified by SRB staining at time points optimized for each system (48 h: 3C and CASM3C systems; 72 h: BT and HDF3CGF systems; 96 h: SAg system). SRB was performed by staining cells with 0.1% SRB after fixation with 10% TCA and reading wells at 560 nm.Viability and proliferation of PBMC (T cells) was quantified by Alamar Blue reduction for the SAg and BT systems. For PBMC viability (referred to as PBMC Cytotoxicity within the assay endpoint names), cells were plated (75,000/well in a 96-well plate) and then chemical samples added for 1 h before addition of activators, SEB and TSST-1 (20 ng/mL final concentration each). Cells were incubated for 90 h. Then, Alamar Blue (20 uL/well) (Invitrogen, Cat DAL1100) was added for 6 h, and the plates were read with a fluorescence microplate reader at 546/580 nm (excitation/emission). For PBMC proliferation, cells were plated and activated as above but incubated for only 16 h prior to addition of Alamar Blue. Plates were read after 6 h.
SMILES,outcome,AC50
CCOC(=O)c1ccc(O)cc1,inactive,
CCC(C)OC(=O)N1CCCCC1CCO (stereo not given),inactive,
O=C(Nc1ccc([N+](=O)[O-])cc1Cl)c1cc(Cl)ccc1O,,0.178 µM (active)
CCCCCCC(C)OC(=O)COc1nc(F)c(Cl)c(N)c1Cl (stereo not given),,20.3 µM (active)
CC1(C)C(C=C(Cl)Cl)C1C(=O)OCc1cccc(Oc2ccccc2)c1 (stereo not given),,4.13 µM (active)
COC(=O)c1ccc(I)cc1S(=O)(=O)NC(=O)Nc1nc(C)nc(OC)n1,inactive,
CCOC(=O)NCCOc1ccc(Oc2ccccc2)cc1,inactive,
CC(C)(c1ccc(O)cc1)c1ccc(O)cc1,inactive,16.6 µM (active) and 10.3 µM (active) and 11.1 µM (active)
CCOC(=O)C(C)Oc1ccc(Oc2cnc3cc(Cl)ccc3n2)cc1 (stereo not given),,13.1 µM (active)
C[C@]12CC[C@@H]3c4ccc(O)cc4C[C@@H](CCCCCCCCCS(=O)CCCC(F)(F)C(F)(F)F)[C@H]3[C@@H]1CC[C@@H]2O (stereo not given in full),inactive,
C#CCOC(=O)[C@@H](C)Oc1ccc(Oc2ncc(Cl)cc2F)cc1,inactive,
CC(C)(C)[C@@H](O)[C@@H](Cc1ccc(Cl)cc1)n1cncn1,inactive,
CCOC(=O)[C@H](C)Oc1ccc(Oc2nc3ccc(Cl)cc3o2)cc1,,8.85 µM (active)
COC(=O)c1c(Cl)nn(C)c1S(=O)(=O)NC(=O)Nc1nc(OC)cc(OC)n1,inactive,
c1ccc(Nc2ccccc2)cc1,,3.51 µM (active)
CCCCOCCOCCOCc1cc2c(cc1CCC)OCO2,inactive,
CC(=O)S[C@@H]1CC2=CC(=O)CC[C@]2(C)[C@H]2CC[C@@]3(C)[C@@H](CC[C@@]34CCC(=O)O4)[C@H]12,,15.6 µM (active)
Cc1nn(C)c(Oc2ccccc2)c1C=NOCc1ccc(C(=O)OC(C)(C)C)cc1,,1.11 µM (active)
O=C(O)c1ccccc1,inactive,
O=C(c1ccc(O)cc1O)c1ccc(O)cc1O,inactive,

SMILES,outcome,AC50
COC(=O)c1ccccc1C(=O)O,inactive,
Oc1ccc(C(c2ccc(O)cc2)C(Cl)(Cl)Cl)cc1,,29.3 µM (active)
CSC(=O)c1cccc2nnsc12,inactive,
CCOC(=O)COc1cc(-n2ncc(C(F)(F)F)c(C)c2=O)c(F)cc1Cl,inactive,
CCCCOC(=O)C(C)Oc1ccc(Oc2ccc(C(F)(F)F)cn2)cc1 (stereo not given),inactive,
N[C@@H](Cc1cc(I)c(Oc2ccc(O)c(I)c2)c(I)c1)C(=O)O,inactive,
C#C[C@]1(O)CC[C@H]2[C@@H]3CCC4=CC(=O)CC[C@@H]4[C@H]3CC[C@@]21CC,,2.43 µM (active)
CC(=O)[C@H]1CC[C@H]2[C@@H]3CCC4=CC(=O)CC[C@]4(C)[C@H]3CC[C@]12C,inactive,
CCN(Cc1c(F)cccc1Cl)c1c([N+](=O)[O-])cc(C(F)(F)F)cc1[N+](=O)[O-],inactive,
CCCN(CCC)C(=O)SCC,inactive,
c1ccc2[nH]c(-c3cscn3)nc2c1,inactive,
CCCCCOC(=O)COc1cc(N2C(=O)C3=C(CCCC3)C2=O)c(F)cc1Cl,inactive,
C[C@]12C[C@H](O)[C@H]3[C@@H](CCC4=CC(=O)CC[C@@]43C)[C@@H]1CC[C@@H]2C(=O)CO,inactive,
COCCO,inactive,
O=C(c1ccccc1)C1CCCCC1,inactive,
CCOC(=O)C(C)Oc1ccc(Oc2nc3ccc(Cl)cc3o2)cc1 (stereo not given),,24.3 µM (active)
CCC(O)=C1C(=O)CC(C(=O)O)CC1=O (stereo not given),inactive,
CCCOC(=O)c1ccc(C(=O)OCCC)nc1,inactive,
OB(O)O,inactive,

# From PubChem BioAssay (EPA / NIEHS)
